Results from the supplement of paper PMC6555819.

Assays:
Test in all cases: PBM binding z-score (relative to random genomic background probes); higher = stronger binding; sequences stand for … in GC…GCGATTGACAGCGTAGAATGAAGG
[1] = test system: PPARg:RXRa DBDmut IVT, anti-RXR (DBD mutation: RXRa K156A/R161A, NR concentration 270 nM, RXRa partner concentration 90 nM)
Method in brief: (§1)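 On custom Agilent 4×180K arrays, double-stranded probes with 34-nt variable regions carried direct-repeat seeds, single-nucleotide variants, half-site ablations or random human genomic background. Ligand-free nuclear receptor dimers were applied for 1 h, and binding was read with antibodies against each partner (one per run). Binding z-scores come from regression-normalized fluorescence, with the random background probes as reference.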

[2] = test system: PPARg:RXRa IVT, anti-PPARg (NR concentration 270 nM, RXRa partner concentration 90 nM)
Method in brief: as §1

[3] = test system: PPARg DBDmut:RXRa IVT, anti-PPARg (DBD mutation: PPARg1 K132A/R137A, NR concentration 270 nM, RXRa partner concentration 90 nM)
Method in brief: as §1

[4] = test system: PPARg DBDmut IVT, anti-PPARg (DBD mutation: PPARg1 K132A/R137A, NR concentration 270 nM)
Method in brief: as §1

[5] = test system: PPARg homodimer (NR concentration 180 nM)
Method in brief: as §1

[6] = test system: PXR:RXRa (NR concentration 270 nM, RXRa partner concentration 90 nM)
Method in brief: as §1

[7] = test system: PXR homodimer (NR concentration 270 nM)
Method in brief: as §1

[8] = test system: RARa:RXR (NR concentration 270 nM, RXRa partner concentration 90 nM)
Method in brief: as §1

[9] = test system: RARa homodimer (NR concentration 270 nM)
Method in brief: as §1

[10] = test system: RARb:RXRa (NR concentration 270 nM, RXRa partner concentration 90 nM)
Method in brief: as §1

[11] = test system: RARb homodimer (NR concentration 270 nM)
Method in brief: as §1

[12] = test system: RARg:RXRa (NR concentration 270 nM, RXRa partner concentration 90 nM)
Method in brief: as §1

[13] = test system: RARg homodimer (NR concentration 270 nM)
Method in brief: as §1

[14] = test system: RXRa DBDmut IVT, anti-RXR (DBD mutation: RXRa K156A/R161A, NR concentration 90 nM)
Method in brief: as §1

[15] = test system: RXRa homodimer (NR concentration 180 nM)
Method in brief: as §1

[16] = test system: THRa:RXRa (NR concentration 90 nM, RXRa partner concentration 90 nM)
Method in brief: as §1

[17] = test system: THRa homodimer (NR concentration 90 nM)
Method in brief: as §1

[18] = test system: VDR homodimer (NR concentration 270 nM)
Method in brief: as §1

Sequence | PBM binding z-score [1] | PBM binding z-score [2] | PBM binding z-score [3] | PBM binding z-score [4] | PBM binding z-score [5] | PBM binding z-score [6] | PBM binding z-score [7] | PBM binding z-score [8] | PBM binding z-score [9] | PBM binding z-score [10] | PBM binding z-score [11] | PBM binding z-score [12] | PBM binding z-score [13] | PBM binding z-score [14] | PBM binding z-score [15] | PBM binding z-score [16] | PBM binding z-score [17] | PBM binding z-score [18]
TGAATGATGTTAAAGATCAGGGAACGTGGCGTCG | -0.672 | 0.00051 | 0.678 | 0.88 | 0.216 | -0.226 | 0.0908 | -0.242 | 0.502 | -0.0162 | -0.832 | 0.221 | 0.133 | -0.892 | 0.495 | -0.238 | -0.77 | -0.0105
TAGCCGAGGTCATGGGCCAGTATACCACGCGAAC | 1.94 | 4.59 | 1.31 | 0.953 | 2.7 | 5.24 | 0.728 | 5.62 | 0.741 | 5.01 | 4.19 | 6.64 | 6.26 | 3.46 | 7.64 | 4.25 | 2.71 | 3.91
ATACCTAGGTGATCGTGAGGTCGTTGATACTAAC | 1.24 | 1.46 | 0.324 | 0.924 | 0.783 | 2.64 | 2 | 2.04 | 0.311 | 1.09 | 1.49 | 1.58 | 0.568 | 0.641 | 1.51 | 3.15 | 2.51 | 3.13
TCGAGTAGGTTAGGGGCATTAAGAATGGCGTCGA | 2.21 | 1.23 | -0.687 | -1.11 | 0.475 | 0.596 | 0.671 | 0.713 | -0.193 | 1.04 | 0.787 | 0.329 | 0.269 | 0.304 | 0.639 | 0.955 | 0.048 | 0.785
CTGGAAAGGTCGTGCTCAGGTGAGTATACCAAAC | 0.634 | 1.35 | -0.0196 | 0.149 | 1.33 | 3.07 | -0.203 | 4.31 | -0.374 | 3.59 | 2.76 | 5.06 | 3.97 | 1.91 | 4.95 | 4.09 | 0.923 | 0.759
CCTGCTAGGTCACTGGTCAGCTAAAGCAGCTCGC | 4.87 | 4.51 | 0.683 | -0.736 | 1.51 | 1.27 | -0.378 | 2.08 | -0.0661 | 3.92 | 3.08 | 3.82 | 4.65 | 1.68 | 2.59 | 2.7 | 0.97 | 0.123
CCTACTGGGGCAAGGTTACCATAACGCACAGCCA | 4.78 | 5.52 | 2.27 | 0.765 | 2.66 | 0.3 | -0.0906 | 0.631 | 0.512 | 1.7 | 1.26 | 1.22 | 1.37 | -0.688 | 1.02 | 1.14 | 0.409 | 0.0551
CAGCCTAGGTCGGGGCCAGTATAGGAGGAACGTT | -0.532 | -0.678 | -0.979 | -1.04 | -0.152 | -0.445 | -0.795 | -0.269 | -1.01 | 1.02 | 0.941 | 0.359 | 0.842 | -0.52 | -0.0745 | 0.171 | -0.524 | -0.348
TCATATAGTTAAAGGTGAAAGTCGAACGATATGA | 1.5 | 1.85 | 0.7 | 1.07 | 1.1 | 0.912 | -0.26 | 1.47 | 0.716 | 2.05 | 1.34 | 1.47 | 1.18 | 0.551 | 2.08 | 1.23 | -0.586 | -0.0826
TCATATAGGTAAACATGTGAAAGTCCGTAAGTTA | 4.4 | 3.17 | 1.32 | 1.79 | 0.718 | 0.808 | 0.34 | 0.815 | 1.18 | 0.412 | 0.34 | 0.489 | 0.354 | 1.66 | 1.06 | 0.435 | 0.267 | 0.405
TTTTGTAGATCAATAGAGGTTAAGAAAGTGCGCT | 1.22 | 1.99 | 1.51 | 1.54 | 1.32 | 3.37 | 0.915 | 2.2 | 1.45 | 1.15 | 1.27 | 0.945 | 0.869 | -0.0202 | 1.52 | 2.28 | -0.0563 | 0.777
TCTACTAGTTGAAGGGCAACCGACGAGTCCGTTT | 1.69 | 0.294 | 0.093 | -0.701 | 0.312 | 0.458 | 0.108 | 0.275 | -0.569 | 1.27 | 0.815 | 0.16 | 0.311 | 1.11 | 0.353 | -0.216 | -0.254 | 0.707
ATATGTACGTTAGCTGGGGTCATTCAGACTAGGC | 0.759 | 1.55 | 1.41 | 1.62 | 2.55 | 5.7 | 3.18 | 5.82 | 1.41 | 2.57 | 3.2 | 3.67 | 2.5 | 2.23 | 5.37 | 4.01 | 3.2 | 5.16
ATACCAAGGTGATCGTGAGGTCGTTGTTACTAAC | 0.34 | 1.36 | 0.414 | 0.123 | 1.05 | 2.84 | 1.29 | 2.11 | 0.23 | 1.3 | 1.7 | 1.78 | 0.637 | 0.951 | 1.21 | 3.27 | 2.64 | 3.22
